{"source": "PubChem BioAssay (NCI)", "note": "Several values for one entry are separate records, joined by “and”; a condition that tells them apart may be missing. Identical values can stand only once. This is part of a sample that, as a whole, favours compounds with a hit. Of some 83,000 tested, about 20% had one in any assay.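 Growth was measured after 48 h exposure to one concentration of compound in 96-well plates. Values under 10 count as active.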 Values without a mark were called inactive. Activity calls are given as the source filed them."}
{"test_system": "MDA-MB-468 breast", "assay": "NCI-60 one-dose screen, 48 h (100 = growth as untreated, 0 = no growth, -100 = all killed)", "conditions": "10 µM unless noted"}
{"smiles": "Cc1[nH]c(=O)[nH]c(=O)c1CCSSCCc1c(C)[nH]c(=O)[nH]c1=O", "growth": "105%"}
{"smiles": "CN1C(=O)N(C)C2C1NN=c1s/c(=C\\c3c[nH]c4ccccc34)c(=O)n12", "note": "(stereo not drawn)", "growth": "39.5%"}
{"smiles": "CCOC(=O)c1sc(Nc2ncccn2)nc1-c1ccccn1", "growth": "10.4%"}
{"smiles": "C=C(C)[C@@H]1CCC[C@]2(C(=O)OC)CC[C@]3(C)[C@@H](CC[C@@H]4[C@@]5(C)CCCNC(C)(C)[C@@H]5CC[C@]43C)[C@@H]12", "growth": "65.3%"}
{"smiles": "COc1cc(Nc2ccnc(N3CCN(c4ccnc5cc(Cl)ccc45)CC3)n2)cc(OC)c1", "growth": "-0.859% (active)"}
{"smiles": "CCCCCN(CCCCC)CC(O)c1cc2c(c3ccccc13)CCCC2", "note": "(stereo not drawn)", "growth": "72.1% and 81.2%"}
{"smiles": "CC(=O)Nc1ccc2c(c1)C(N1CC3CCC(CC3)C1)c1ccccc1-2", "note": "(stereo not drawn)", "growth": "94%"}
{"smiles": "CN(C)CCNC(=O)c1ccc(-c2nc3ccc4[nH]ncc4c3c3c2COCC3)cc1", "growth": "-54.5% (active)"}
{"smiles": "COc1ccc2[nH]cc(C(c3cc(F)cc(F)c3)c3c[nH]c4ccc(OC)cc34)c2c1", "growth": "89.6%"}
{"smiles": "O=C(O)[C@@H]1c2ccccc2-c2ccccc2[C@H]1C(=O)O", "growth": "97.5%"}
{"smiles": "C=CCn1c(SCC(=O)Nc2cccc(C(=O)/C=C/c3ccc(Br)cc3)c2)nc2ccccc2c1=O", "growth": "99.6%"}
{"smiles": "CCCCCCCCCCn1cc[n+](C)c1", "growth": "-42.1% (active)"}
{"smiles": "O=C(/C=C/c1ccccn1)c1ccccc1", "growth": "21.3%"}
